AI-2 QS mod = Vibrio harveyi AI-2 quorum sensing modulation; Vibrio harveyi JMH597 AI-2 luminescence/OD600 ratio, 9 h; stronger effect = lower value; strain lacks LuxN and CqsS sensors; 0 = neutral-control median; activity change, % at 7.5 µM; hit rate 0.4% among 300,000; AID 2094; in the data active means activity change below about -75%, passing the limit was not always enough;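 further: luminescence divided by OD600 gain over 9 h not by final OD600 alone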
CHT block = inhibits the human high affinity choline transporter; Q9GZV3; hit rate 0.86% among 310,000; B-score at 10 µM; CHT-expressing cells, membrane potential dye, choline response; stronger effect = lower value;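 active means B-score over 3 SD under the library average, and starting fluorescence ratio not unusually high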;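 further: choline stimulus applied at its EC90 after an EC20 pre-addition; B-score computed on integrated fluorescence ratio after choline addition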
CHT allo act = allosterically activates the human high affinity choline transporter; hit rate 0.49% among 310,000; CHT-expressing cells, membrane potential dye, choline EC20; stronger effect = higher value; LV-AA mutant CHT in HEK293 cells; B-score at 10 µM; AID 488977; Q9GZV3;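 active means initial fluorescence not abnormally high and integrated response B-score, plate-corrected, over 3 SD above library mean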
ALR inh = blocks human ALR sulfhydryl oxidase activity. P55789. purified ALR, DTT oxidation, H2O2 HRP-luminol luminescence. inhibition, % (test concentration not listed). hit rate 3.8% among 290,000. AID 485317;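 active means mean replicate inhibition above about 79%, with every replicate also reaching it, limit read from the data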
PREPL inhibitor = inhibitors of human prolyl oligopeptidase-like enzyme PREPL; recombinant PREPL, fluorescence polarization activity-based probe; inhibition, % at 5.96 µM; hit rate 0.68% among 320,000; AID 2751; in the data active means inhibition above about 43%
Target sequence (Q4J6C6 whole entry, looked up): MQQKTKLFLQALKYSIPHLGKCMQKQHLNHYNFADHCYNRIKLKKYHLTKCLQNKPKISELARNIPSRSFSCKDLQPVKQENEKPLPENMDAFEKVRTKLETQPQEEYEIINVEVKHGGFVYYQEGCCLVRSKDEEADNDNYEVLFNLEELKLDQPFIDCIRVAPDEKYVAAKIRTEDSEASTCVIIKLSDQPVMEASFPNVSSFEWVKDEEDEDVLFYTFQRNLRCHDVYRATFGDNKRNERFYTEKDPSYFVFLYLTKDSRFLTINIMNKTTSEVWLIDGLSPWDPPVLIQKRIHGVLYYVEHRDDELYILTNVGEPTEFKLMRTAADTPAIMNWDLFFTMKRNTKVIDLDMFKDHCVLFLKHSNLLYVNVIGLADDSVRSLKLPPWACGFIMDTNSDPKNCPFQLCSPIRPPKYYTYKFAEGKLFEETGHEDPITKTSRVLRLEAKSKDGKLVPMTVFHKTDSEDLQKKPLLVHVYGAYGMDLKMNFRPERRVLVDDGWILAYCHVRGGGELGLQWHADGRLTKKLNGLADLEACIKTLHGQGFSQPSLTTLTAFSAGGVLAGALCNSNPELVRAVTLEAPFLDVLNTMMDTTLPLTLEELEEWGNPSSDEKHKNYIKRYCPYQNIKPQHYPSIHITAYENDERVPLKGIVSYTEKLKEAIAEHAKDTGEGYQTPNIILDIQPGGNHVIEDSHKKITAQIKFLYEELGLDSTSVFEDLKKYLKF
CHT activ conf = confirmation of human choline transporter (CHT) activators; CHT-expressing cells, membrane potential dye fluorescence (FDSS); % of choline EC20–EC90 response window; HEK293 expressing CHT LV-AA mutant; choline added at its EC20; hit rate 91% among 2,500; activation, % at 10 µM; shares compounds with CHT allo act; AID 504833;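 active means primary screen active, with duplicate mean activation above negative control mean plus 3 SD, cut at about 11% in these data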
HEK293 MP dye = counter-screen for CHT activators: effect in parental HEK293 cells. shares compounds with CHT allo act. membrane potential dye fluorescence (FDSS); measured after EC20 choline addition. ratio readout change at 10 µM, hits read low. hit rate 62% among 2,500. AID 623908;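 active means duplicate-averaged ratio beyond 3 SD from buffer wells, up or down, though filed actives are nearly all decreases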
A number is an active result; n = inactive; x = no result shown. In the library only some 5% were active in any assay of this set; here they are far more common.

SMILES	AI-2 QS mod	CHT block	CHT allo act	ALR inh	PREPL inhibitor	CHT activ conf	HEK293 MP dye
Cc1ccc(C(C(=O)NC2CCCCC2)N(C(=O)Cc2c[nH]c3ccccc23)c2ccccc2C)o1 (stereo unspecified)	n	n	n	n	n	x	x
CC(C)(C)N(Cc1ccccc1)C(=O)COC(=O)c1ccccc1SCC(=O)N1CCCC1	n	n	n	n	n	x	x
Cc1cc(=O)[nH]c(SCC(=O)Nc2ccnc3ccccc23)n1	n	n	n	n	n	31	-51
Cc1ccc(C(C(=O)NC2CCCC2)N(Cc2ccco2)C(=O)CCC(=O)Nc2cc(C)on2)cc1 (stereo unspecified)	n	n	6.4	n	n	n	n
CCN1CCN(c2c(Cl)cccc2NC(=O)c2ccco2)CC1	n	n	7.6	n	n	54	-33
COc1ccc(C(=O)N/C(=C\c2ccc3c(c2)OCO3)C(=O)NCCc2nc3ccccc3[nH]2)cc1	n	n	n	n	n	x	x
Cc1nnc2n(C)c(=O)c3c4c(sc3n12)COC(C)(C)C4	n	n	6.5	n	n	74	-72
Cc1ccc(C(=O)c2cc([N+](=O)[O-])ccc2N2CCN(C)CC2)cc1	n	n	12	n	n	38	n
Cc1ccnc2nc(C(=O)NC3=NCCS3)nn12	n	n	n	n	n	x	x
Cc1nnc2n(-c3ccccc3)c(=O)c3c4c(sc3n12)COC(C)(C)C4	n	n	n	n	n	x	x
COC(=O)CN1C(c2cccc(Cl)c2)=Nc2ccc(Cl)cc2C1c1ccccc1 (stereo unspecified)	n	n	n	n	n	30	n
O=C(CSc1nnc(Cc2cccs2)n1C1CCCCC1)N1CCCc2ccccc21	n	n	6.4	n	n	31	n
CN(C)c1cccc2c(C=C(C#N)C#N)ccc(N(C)C)c12	n	n	11	n	n	57	-73
CN(C)c1ccc(-c2nc3cnccn3c2Nc2ccc3c(c2)OCCO3)cc1	n	n	7.1	98	n	59	-23
CCC1CCCCN1CC(O)Cn1c2ccccc2n2c(=O)cc(C)c(C#N)c12 (stereo unspecified)	n	n	7.7	x	n	39	-28
O=C(OCC(=O)N1CCCc2ccccc21)c1cccc(S(=O)(=O)N2CCOCC2)c1	n	n	n	n	n	x	x
COCC(=O)N(C)c1nnc(-c2ccc([N+](=O)[O-])cc2)s1	n	n	n	n	n	41	-47
Cc1nc2c(C)cccc2c2c1COC2	n	n	n	x	n	55	-59
CC(Nc1nc(N2CCNCC2)nc2ccccc12)c1ccccc1 (stereo unspecified)	n	n	7.1	n	n	44	-52
COC1=C(Nc2ccc(O)cc2)C(=O)c2ccccc2C1=O	n	n	n	99	n	29	-78
CNC(=S)Nc1ccc(Br)cc1	n	n	n	x	n	x	x
COc1ccc(Nc2c(-c3ccc(C)cc3)nc3cnccn23)cc1	n	n	n	99	n	49	-28
COCCNc1cc(C)c(C#N)c2nc3ccccc3n12	n	n	n	n	n	24	-49
CCN1C(c2ccc(F)cc2)=CS/C1=C(\C#N)c1nnc2n1-c1ccccc1SC2	n	n	n	n	n	x	x
CCN(CC)CCN(C(=O)/C=C/c1cccs1)c1nc2ccc(C)cc2s1	n	n	n	n	n	x	x
SMILES	AI-2 QS mod	CHT block	CHT allo act	ALR inh	PREPL inhibitor	CHT activ conf	HEK293 MP dye
Cc1ccnc2nc(C(=O)Nc3ccc(S(=O)(=O)N4CCCC4)cc3)nn12	n	n	9.9	n	n	27	-21
CCN(CC(=O)Nc1ccccc1C(F)(F)F)C(=O)c1cc(S(=O)(=O)N2CCCCCC2)ccc1OC	n	n	n	x	n	x	x
CCN(CC(=O)Nc1cccc(C(C)=O)c1)S(=O)(=O)c1ccccc1	n	n	n	n	n	x	x
c1cc(-c2cc3cc(N4CCOCC4)ccc3o2)cs1	n	n	n	n	n	x	x
CCOc1ccc(C(=O)Nc2cc(C)on2)cc1OCC	n	n	n	x	n	46	-35
COc1ccc(-c2nc3cnccn3c2Nc2ccc3c(c2)OCO3)cc1	n	n	6.4	87	n	48	-29
Cc1cc(C(=O)N/N=C/c2sccc2C)no1	n	n	n	n	n	x	x
Cc1cc(C[n+]2ccccc2)c2nsnc2c1	n	n	10	n	n	45	-72
O=C(c1cccs1)N1CCN(C23CC4CC(CC(C4)C2)C3)CC1	n	n	n	x	n	x	x
COCCCN(C(=O)Cc1csc(-c2cccc(Cl)c2)n1)c1c(N)n(Cc2ccccc2)c(=O)[nH]c1=O	n	n	n	n	n	x	x
Cc1ccc(NC(=S)N(CCN(C)C)Cc2cc3cc(C)ccc3[nH]c2=O)cc1	n	n	n	n	n	x	x
Cc1csc(=Nc2ccccc2)n1Cc1ccco1	n	n	n	n	n	x	x
CN(Cc1ccccc1)C1=CC(=[N+]2CCCC2)CC(C)(C)C1	n	n	n	x	n	x	x
CCOC(=O)C1(CCOc2ccccc2)CCN(Cc2cccn2-c2ncccn2)CC1	n	n	15	n	n	38	n
CCc1cccc(OCCn2nc(C(=O)O)c3ccccc3c2=O)c1	n	n	n	n	n	30	n
Oc1ccccc1Cn1nnc2ccccc21	n	n	n	x	n	x	x
Cc1ccn2cc(C34CC5CC(CC(C5)C3)C4)nc2c1	n	n	8.9	n	n	17	n
C[C@@H]1COC(=O)[C@@H](Cc2ccc(F)cc2)C/C=C\C[C@H](CC(=O)N(CCO)Cc2ccccc2)C(=O)N1	x	x	x	n	n	x	x
CCN(CC)S(=O)(=O)c1ccc2c(c1)nc(SCC(=O)N(C)C1CCS(=O)(=O)C1)n2CC (stereo unspecified)	n	n	n	n	n	x	x
COc1ccc(-c2nnc(SC(C)C(=O)NCc3ccc4c(c3)OCO4)n2Cc2ccco2)cc1 (stereo unspecified)	n	n	16	n	n	62	n
CNC(=O)c1ccc(Nc2nnc(C)c3ccccc23)cc1	n	n	n	n	n	47	-48
Cc1c(CN2CCC(n3nccc3NC(=O)C3CC3)CC2)[nH]c2ccccc12	n	n	n	n	n	x	x
Clc1ccc(-c2nc3cc(CN4CCCCC4)ccc3o2)cc1	n	n	n	n	x	x	x
Cc1ccc(-c2c3c(=O)n(C)c(=O)n(C)c3cn2CCCN2CCOCC2)cc1	n	n	8.1	n	n	70	-68
Cc1ccc(S(=O)(=O)NN2C(=O)/C(=C\c3ccc(Cl)cc3)SC2=S)cc1	n	n	n	n	n	x	x
O=C(C(=O)N1CCCC1CO)N1CCCC1CO (stereo unspecified)	n	n	n	n	n	x	x

High-throughput results: PubChem, several laboratories
